Source: PubChem BioAssay (NCATS)
Results filed as inconclusive are left out. Unmarked numbers belong to inactive results. Calls follow the shape of the dose curve; as a rule, active = well fitted cell-killing curve with a large enough effect; inconclusive = small, poorly fitted or top-dose-only effect, or effect the other way; inactive = no such curve, though single readings can be large or run the other way.

Experiment: Quantitative High-Throughput drug screen in 47 multiple myeloma cell lines against the NCATS MIPE library collection: OCIMY1_PLB cell viability assay (AID 1918979); also: nearly all actives have a fitted effect of over 35% in size
Conditions: OCI-MY1 myeloma viability, CellTiter-Glo ATP, 48 h; series mostly up to 45.8 µM; viability: at the top concentration
Source text: PI: Beverly A. Mock Ph.D.
Laboratory of Cancer Biology and Genetics,
Center for Cancer Research, National Cancer Institute,
National Institute of Health, Bethesda, Maryland
Drug resistance and disease progression are common in multiple myeloma (MM) patients, underscoring the need for new therapeutic combinations. […] We hypothesized that effective combinations would reduce MYC expression and enhance p16 activity. […] These preclinical data identify potentially useful drug combinations for evaluation in drug-resistant MM and reveal potential mechanisms of combined drug sensitivity.
Described herein is the primary MIPE qHTS used to cherrypick compounds. Validated compounds were then further tested for potential synergistic activiy.
[1] Peat TJ, Gaikwad SM, Dubois W, Gyabaah-Kessie N, Zhang S, Gorjifard S, Phyo Z, Andres M, Hughitt VK, Simpson RM, Miller MA, Girvin AT, Taylor A, Williams D, D'Antonio N, Zhang Y, Rajagopalan A, Flietner E, Wilson K, Zhang X, Shinn P, Klumpp-Thomas C, McKnight C, Itkin Z, Chen L, Kazandijian D, Zhang J, Michalowski AM, Simmons JK, Keats J, Thomas CJ, Mock BA. Drug combinations identified by high-throughput screening promote cell cycle transition and upregulate Smad pathways in myeloma. Cancer Lett. 2023 Aug 1;568:216284. doi: 10.1016/j.canlet.2023.216284. Epub 2023 Jun 24. PMID: 37356470; PMCID: PMC10408729.
SEQUENCE No. (e.g., 1, 2, 3, etc.); […] (e.g., Cells, Incubation, Reagent, etc.); VALUE and DESCRIPTION.
1; Cells; 5 uL; white, solid bottom 1536-well Greiner assay plate.
2; Compounds; 23 nL; Kalypsis pin tool (Wako USA) equipped with a 1536-well pin head to transfer to the assay plates.
3; Incubation; 48 hours; 37C incubation.
4; Reagent;5uL; CellTiter Glo (Promega).
5; Detector; 425V; Luminescence; Viewlux PerkinElmer.
NOTES (numbers refer to Sequence numbers above)
1. The cell-based screening methods employed in this study were like those previously published. Briefly, the corresponding myeloma cell lines were screened in 1,536-well plates with 500 cells, 5-uL per well for inhibition of cell viability (assessed by measuring ATP levels with CellTiterGlo).
2. NCATS MIPE 4.0 library of approved and investigational drugs were added using the Kalypsis pin tool. Wells treated with DMSO only for 100% viability and media only for 0% viability were used as controls.
3. The assay plates were covered and incubated for 48 hours in a 37C, 5% CO2 incubator with controlled humidity.
4. After 48 hours, CellTilter-GloTM luminescent substrate mix (Promega) reagent was added to the assay plate and plates we incubated for 5 min at room temperature.
5. Signal was measured as median relative luminescence units on a ViewLux (PerkinElmer) multiplate reader.
[1] Heske CM, Davis MI, Baumgart JT, Wilson K, Gormally MV, Chen L, Zhang X, Ceribelli M, Duveau DY, Guha R, Ferrer M, Arnaldez FI, Ji J, Tran HL, Zhang Y, Mendoza A, Helman LJ, Thomas CJ. Matrix Screen Identifies Synergistic Combination of PARP Inhibitors and Nicotinamide Phosphoribosyltransferase (NAMPT) Inhibitors in Ewing Sarcoma. Clin Cancer Res. 2017 Dec 1;23(23):7301-7311. doi: 10.1158/1078-0432.CCR-17-1121. Epub 2017 Sep 12. PMID: 28899971; PMCID: PMC6636827.

Row | SMILES | viability
1 | O=C(O)CCCc1ccc(N(CCCl)CCCl)cc1 | 108%
2 | C[C@]12CC[C@@H]3c4ccc(OC(=O)N(CCCl)CCCl)cc4CC[C@H]3[C@@H]1CC[C@@H]2OP(=O)(O)O | 133%
3 | CC(NC(C)(C)C)C(=O)c1cccc(Cl)c1 (stereo unspecified) | 94.4%
4 | CCC1(c2ccc(N)cc2)CCC(=O)NC1=O (stereo unspecified) | 109%
5 | CC(C)c1cccc(C(C)C)c1O | 112%
6 | COc1cc(OC)c(OC)cc1C=O | 109%
7 | CN1C(=O)COc2c(C(=O)NC3CN4CCC3CC4)cc(Cl)cc21 (stereo unspecified) | 145%
8 | C[C@]12CCC(=O)C=C1CC[C@@H]1[C@H]3CC[C@](C)(O)[C@@]3(C)CC[C@@H]12 | 119% [at 92.2 µM]
9 | O=P1(N(CCCl)CCCl)NCCCO1 (stereo unspecified) | 109%
10 | CC(C)C[C@H](CN)CC(=O)O | 108%
11 | C[C@]12CC[C@H]3[C@@H](CC[C@@]45O[C@H]4C(O)=C(C#N)C[C@]35C)[C@H]1CC[C@H]2O | 108%
